MCF10A rereplic = inducers of DNA re-replication in MCF 10A breast cells | AID 624296 | actives 2.9% (n = 350,000) | MCF 10A DNA re-replication, Hoechst nuclear intensity, 48 h | Potency, µM (highest dose often 46.1 µM), actives largely listed as activators; note: nearly all actives have a fitted effect of over 50% in size
ELG1 DNA repair = blocks ELG1-dependent DNA repair in HEK293T cells. HEK293T ELG1-luciferase reporter, luminescence, 16 h; DNA damage induced by 5-fluorouridine. Potency, µM (series often up to 46.1 µM), hits mostly inhibitors. actives 2.3% (n = 330,000); note: nearly all actives have a fitted effect of over 55% in size
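DMSO vehicle served as the neutral condition. Each well held 2,000 cells given 5-fluorouridine plus compound; after 16 hr at 37 °C/5% CO2, ONE-Glo was added and luciferase measured 30 min later.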
KB-3-1 tox = kills parental KB-3-1 adenocarcinoma cells | KB-3-1 viability, CellTiter-Glo ATP luminescence, 72 h | Potency, µM (doses to about 46.1 µM), hits mostly cytotoxic | actives 1.4% (n = 400,000) | AID 1347075; note: nearly all actives have a fitted effect of over 60% in size
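Multi-concentration cytotoxicity screen in KB-3-1 cells grown in DMEM lacking phenol red with 10% FBS. After 72 h at 37 °C with compound, ATP-dependent luminescence was recorded.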
SW480 rereplic = induces DNA re-replication in SW480 colon adenocarcinoma cells | Potency, µM (doses to about 46.1 µM), hits mostly activators | SW480 DNA re-replication, Hoechst DNA content imaging, 48 h | actives 1.8% (n = 340,000); note: nearly all actives have a fitted effect of over 55% in size
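Image-based read-out: total Hoechst fluorescence of nuclei (405 nm excitation, 500-530 nm emission), with hits raising the fraction of high-intensity nuclei. SW480 colon cells incubated 48 hr with compounds at 37 C.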
KB-V1 MDR tox = kills drug-selected multidrug resistant KB-V1 cells; KB-V1 MDR cells viability, CellTiter-Glo, 72 h; Potency, µM (doses to about 46.1 µM), usual class: cytotoxic; actives 3.4% (n = 400,000); AID 1347076; note: nearly all actives have a fitted effect of over 60% in size
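Drug-selected KB-V1 cells, grown in DMEM lacking phenol red with 10% FBS, receive compound titrations; after three days at 37 degrees C, surviving cell ATP is quantified by CellTiter-Glo luminescence and responses normalized and curve-fitted.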
A number is an active result; - = inactive; ? = inconclusive; . = not tested or not shown; [ ] = remark or other dose. Shown are actives, neighbours in structure and some others; about 8.2% of the full set was active somewhere. Calls come from the whole dose curve; as a rule, active = well fitted curve in the direction sought with a large enough effect; inconclusive = small, poorly fitted or top-dose-only effect, or another doubt; inactive = no such curve, though single readings can be large; an effect the other way counts as inactive or inconclusive.

SMILES	MCF10A rereplic	ELG1 DNA repair	KB-3-1 tox	SW480 rereplic	KB-V1 MDR tox
COc1ccc(/C=C2\SC(=Nc3ccccc3)NC2=O)cc1	.	-	.	.	.
CN1CCc2nc3ccccc3c(C(=O)OCC(=O)N(CCC#N)c3ccccc3)c2C1	-	?	-	-	?
Oc1ccccc1N=Nc1ccccc1O	-	?	7.3µM	?	?
COc1ccc(-n2c(SCc3nnc(-c4ccccc4)o3)nnc2-c2ccccc2)cc1	-	-	-	-	2.3µM
COc1ccc(C(C)=O)cc1Cn1c(C)c(C(=O)NCc2cccc(Cl)c2)sc1=O	.	.	-	.	?
O=C(CCC(=O)N1CCN(S(=O)(=O)c2ccc(Cl)cc2)CC1)Nc1ccc2ccccc2c1	-	-	-	-	-
CCc1nc2ccc(C(=O)NC3CCN(Cc4ccccc4)CC3)cn2c1N(C)Cc1cccs1	.	.	-	.	-
CCCCNc1c(-c2cccc(-c3ccc(OC)cc3)c2)nc2cc(C)ccn12	23µM	23µM	?	?	?
CCOC(=O)c1cnc2c(OC)cccc2c1N1CCN(c2ccccc2F)CC1	.	.	-	.	-
CCC(=O)Nc1ccc(/C(C)=N/NC(=O)c2c(Br)c(C)nn2C)cc1	-	?	-	-	7.3µM
CS(=O)(=O)Nc1cccc(C2=NN(C(=O)c3ccco3)C(c3cccs3)C2)c1 (centres undefined)	?	6.51µM	.	?	.
C/C(=N\Nc1ccc(Cl)c(C(=O)O)c1)c1cccc2ccccc12	-	?	-	-	-
CC1(C)SC(=S)N(Cc2ccc3c(c2)OCO3)C1N(O)C(=O)NC1CCCCC1 (centres undefined)	-	-	?	-	14.6µM
COc1cc(CN2CCc3ccccc3C2)ccc1O	?	?	2.91µM	?	13µM
CC1CCCCC1NS(=O)(=O)CCNC(=O)c1ccccc1 (centres undefined)	-	?	-	-	21µM
COC(=O)NCC(c1ccco1)N1CCN(c2ccccc2)CC1 (centres undefined)	-	-	-	-	-
CC1(C)Oc2c(ccc(O)c2CN2CCOCC2)C2=C1CCCC2	-	.	-	-	18µM
COc1ccc(NC(=O)c2oc3ccccc3c2NC(=O)C23CC4CC(CC(C4)C2)C3)cc1	.	.	-	.	-
COc1ccc(N2C(=O)CC(c3cc(OC)c(OC)c(OC)c3)CC2=O)cc1	?	?	-	?	-
Cc1nc2ccccc2n1Cc1ccc(Cl)cc1	?	-	?	?	7.3µM
O=C(C[N+]12CCCc3cccc(c31)CCC2)c1ccccc1	.	.	?	.	-
O=C(CN1CCC(n2nnc3cc(F)ccc32)CC1)NC1CC1	-	-	-	-	?
O=[N+]([O-])c1ccc(Cl)c(/C=N/N2CCN(Cc3ccc(Cl)cc3)CC2)c1	-	-	-	-	?
O=Cc1cc2c3c(c1)CCCN3CCC2	.	.	-	.	-
C=CCn1c(=NC(=O)c2ccc(S(=O)(=O)N3CCc4ccccc4C3)cc2)sc2cc(S(N)(=O)=O)ccc21	9.2µM	-	-	?	?
SMILES	MCF10A rereplic	ELG1 DNA repair	KB-3-1 tox	SW480 rereplic	KB-V1 MDR tox
CCCCCCCCNC(=O)/C(C#N)=C/c1ccc(SC)cc1	-	-	-	2.06µM	20.6µM
O=C(N/N=C/c1ccccn1)c1ccc(Cl)cc1	?	?	-	4.11µM	-
CCOC(=O)c1oc2ccccc2c1NC(=O)COc1ccc(F)cc1	?	-	-	-	8.2µM
O=S(=O)(Nc1ccc2c(c1)OCO2)c1ccc(Br)s1	18µM	-	-	?	-
CCOC1=C2[C@@H](CN(S(=O)(=O)c3ccc(C)cc3)[C@H]2c2ccccc2)[C@H]2C(=O)N(c3ccccc3)C(=O)[C@H]2C1	.	.	-	.	-
CCCCCc1ccc(OCCCC[n+]2cccc(C)c2)c(CCCCC)c1	?	-	9.2µM	?	-
CCn1ncc(/C=N\NC(=O)c2csc3ccccc23)c1C	10µM	?	6.5µM	12µM	?
COc1c(OC)c(O)c2c(=O)c(O)c(-c3ccccc3)oc2c1OC	-	?	-	-	?
COC(=O)C1=CNC=C(C(=O)OC)C1c1ccccc1Cl	?	-	-	?	-
N#Cc1cc2c(nc1SCC(=O)Nc1nccs1)CCCCC2	3.7µM	?	-	-	-
COC(=O)c1cc(NC(=O)C(C)c2ccc(CC(C)C)cc2)ccc1O (centres undefined)	15µM	?	-	?	-
CCOC(=O)c1sc2nc(C)n(CC(=O)Nc3cccc(Cl)c3)c(=O)c2c1C	.	.	-	.	-
CCOc1ccc(OCCNC(=O)c2oc3ccccc3c2COC)cc1	?	-	-	-	20.6µM
CCOC(=O)C(=CNNc1ccccc1)C(=O)OCC	-	6.51µM	-	-	-
CC(C)Oc1ccc(C(=O)CCN2CCCCC2)cc1	23µM	-	-	?	-
CCOc1ccc(S(=O)(=O)N2CCN(c3c(C)cccc3C)CC2)c2ccccc12	.	.	-	.	?
O=C(CCl)N(CCc1ccccc1)CCc1ccccc1	23.1µM	?	?	4.11µM	?
COC(=O)C1=C(C)N(Cc2ccccc2)C(=NCc2cccc(Cl)c2)N[C@H]1c1cccc(F)c1	?	?	?	?	20.6µM
CC(C)N(Cc1ccccc1)C(=O)CN1C(=O)NC2(CCCC2)C1=O	-	-	-	-	-
O=c1[nH]ncc(N/N=C/c2ccccc2)c1Cl	?	?	-	-	?
CCOC(=O)C1=C(COC(=O)/C=C/c2ccc(SC)cc2)NC(=O)NC1C (centres undefined)	-	10.3µM	-	-	-
Cc1ccc(OCC(O)Cn2c(=N)n(CCN3CCCCC3)c3ccccc32)cc1 (centres undefined)	?	-	21µM	?	23µM
COc1cccc(-c2cnc3c(NC=O)cc(-c4ccoc4)cn23)c1	.	.	-	.	?
COc1ccc(C2c3ccc4ccccc4c3Oc3ncn(CCCO)c(=N)c32)cc1 (centres undefined)	?	?	-	?	-
CCOc1ccc(C2c3c(oc4cc(C)c(C)cc4c3=O)C(=O)N2c2ccccn2)cc1 (centres undefined)	.	.	-	.	-
COC(=O)c1c(NC(=O)CC2Nc3ccccc3NC2=O)sc(C)c1C (centres undefined)	10µM	-	-	-	?
O=C(NCC1CCCO1)c1ccc2c(=O)n(Cc3ccc(Cl)cc3)c(=S)[nH]c2c1 (centres undefined)	-	-	-	-	-
